Screening data (PubChem BioAssay)
A selection: hits, their analogues and other compounds. The true share with any hit is near 5.9%.
TGFb SMAD3 inh = qHTS for Inhibitors of TGF-b; 410,000 tested, 1.2% active; Potency, µM (titrated, usually from 46.1 µM), most hits filed as inhibitors; AID 588855, 2011; HepG2 CAGA-GFP TGF-b/SMAD3 reporter, GFP fluorescence, 18 h; TGF-beta stimulated, 500 pg/mL final; further: nearly all actives have a fitted effect of over 65% in size
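First, reporter cells (HEPG2 CAGA-GFP) rested 2 h at 37 degrees C. Next, compounds were pinned in and TGF-beta added to 500 pg/mL final. After 18 h, GFP was imaged per cell and summed per well.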
ATXN2 expr inh = Primary qHTS for Inhibitors of ATXN expression; 360,000 tested, 0.72% active; Potency, µM (highest dose often 57 µM), usual class: inhibitors; HEK-293 ATXN2-luciferase reporter, luminescence, 24 h; further: nearly all actives have a fitted effect of over 55% in size
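ATXN2-luciferase reporter cells (luciferase flanked by upstream and downstream ATXN2 gene portions) were treated 24 h at 37 °C with compounds at up to 57 uM. SteadyGlo luminescence gave expression; GF-AFC fluorescence gave viability.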
ATXN viability = Viability Counterscreen for Primary qHTS for Inhibitors of ATXN expression; 400,000 tested, 0.49% active; AID 651635, 2014; S2 cells (HEK-293 line with an ATXN2-luciferase reporter) viability, CellTiter-Fluor protease fluorescence, 24 h; Potency, µM (top dose mostly 56.7 µM), most hits filed as cytotoxic; further: nearly all actives have a fitted effect of over 40% in size
KB-V1 MDR tox = qHTS assay for MDR1-selective chemotherapeutics: Primary screen using the drug-selected MDR subline cells KB-V1 | KB-V1 MDR cells viability, CellTiter-Glo, 72 h | Potency, µM (series often up to 46.1 µM), hits mostly cytotoxic | 400,000 tested, 3.4% active | AID 1347076, 2019; further: nearly all actives have a fitted effect of over 60% in size
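Cytotoxicity via CellTiter-Glo luminescence after 72 h compound exposure at 37 degrees C. Cells: drug-selected KB-V1 line, DMEM phenol-red free plus 10% FBS. Compounds tested at multiple concentrations; normalized data fitted to concentration-effect curves.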
KB-3-1 tox = qHTS assay for MDR1-selective chemotherapeutics: Primary screen using the parental adenocarcinoma cell KB-3-1 | KB-3-1 viability, CellTiter-Glo ATP luminescence, 72 h | Potency, µM (top dose mostly 46.1 µM), actives largely listed as cytotoxic | 400,000 tested, 1.4% active; further: nearly all actives have a fitted effect of over 60% in size
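KB-3-1 parental drug-naive adenocarcinoma cells in DMEM/10% FBS, incubated 72 h at 37 C with pin-transferred compounds across a concentration series. Viability by CellTiter-Glo luminescence; concentration-response curves fitted after normalization.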
HepG2 viability = qHTS for Inhibitors of TGF-b: Cytotox Counterscreen. HepG2 CAGA-GFP viability, ATP luminescence, 18 h. Potency, µM (highest dose often 46.1 µM), most hits filed as cytotoxic. 410,000 tested, 0.76% active
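HepG2 CAGA-GFP cells (1000/well, DMEM with 1% FBS) received compound, then TGF-beta at 500 pg/mL final, and were incubated 18 hours at 37 degrees C. Viability was read by CellTiter-Glo luminescence. Media-only wells were set as complete cell-killing and DMSO as no toxicity.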
Hits are given with their value; i = inactive; ? = inconclusive; nt = no result shown; [ ] = another dose, or the depositor's remark. The call rests on the fitted dose curve; in most records, active means well fitted curve in the direction sought with a large enough effect; inconclusive means small, poorly fitted or top-dose-only effect, or another doubt; inactive means no such curve, though single readings can be large; an effect the other way counts as inactive or inconclusive.

SMILES	TGFb SMAD3 inh	ATXN2 expr inh	ATXN viability	KB-V1 MDR tox	KB-3-1 tox	HepG2 viability
COc1ccc(N2CCN(C(CNC(=O)C(=O)NCC3CCCO3)c3ccco3)CC2)cc1 (centres undefined)	i	i	i	4.1µM	i	i
COc1cccc(NC(=O)c2c(C)oc3nc(C)nc(N4CCCC4)c23)c1	i	nt	nt	nt	nt	i
O=C(NC1CCCC1)c1ccc2c(=O)n(Cc3ccccc3)c(SCc3ccccc3F)nc2c1	i	nt	nt	nt	nt	i
CNC(=O)C1Cc2c(-c3ccc4c(c3)OCO4)ccnc2O1 (centres undefined)	i	i	i	i	i	i
CC(C)(C)c1ccc(Cn2c(=N)n(CC(O)c3ccco3)c3ccccc32)cc1 (centres undefined)	15.8µM	?	21.2µM	?	?	i
COCCOC(=O)c1c(C)oc2ccc(NS(=O)(=O)c3ccccc3)cc12	i	i	i	i	i	i
CCc1ccc2c(c1)C1(NN=C(c3ccc(C)cc3)S1)C(=O)N2 (centres undefined)	15.8µM	?	?	?	?	i
C=CC[n+]1c(-c2ccccc2)csc1NC(C)(C)C	i	i	i	i	i	i
Oc1ccc(/C=N/NC(=S)Nc2cccnc2)c(O)c1O	i	i	?	i	i	i
CC(C)c1ccc2c(c1)CCC1C(C)(CN)CCCC21C (centres undefined)	?	35µM	nt	?	21µM	11µM
O=C(CN1C(=O)C2(CCCC2)NC[C@H]1c1cc(F)cc(F)c1)Nc1ccc2c(c1)C[C@@]1(C2)C(=O)Nc2ncccc21	nt	i	nt	nt	nt	nt
COc1ccc(CCn2c(N)c(C(=O)NCc3ccco3)c3nc4ccccc4nc32)cc1	?	i	i	6.5µM	7.3µM	i
CN(C)C(=S)N=c1ssc(=S)n1Cc1ccccc1	2.2µM	i	?	?	?	i
Cn1c(CNC(=O)CSc2n[nH]c(-c3ccccc3Cl)n2)nc2ccccc21	i	nt	nt	i	i	i
COC(=O)N[C@H](C(=O)N[C@@H](Cc1ccccc1)[C@@H](O)CN(Cc1ccc(-c2ccccn2)cc1)NC(=O)[C@@H](NC(=O)OC)C(C)(C)C)C(C)(C)C	nt	i	i	nt	nt	nt
CCCOc1ccc(C(=O)NCC(c2cccs2)N(C)C)cc1 (centres undefined)	i	nt	i	i	i	i
COc1ccccc1S(=O)(=O)Cc1ccc(C(=O)N2CCN(c3cc(Cl)ccc3C)CC2)o1	i	i	i	18µM	?	i
CC(=O)N1CCc2cc(NC(=O)C3(C)CCN3CCc3ccccc3)ccc21 (centres undefined)	i	i	i	?	i	i
COc1ccc(CC(=O)Nc2ccc3nc(N4CCCCC4)cc(C)c3c2)cc1	?	i	i	i	i	i
O=C(Nc1ccccc1)N(CCc1nc2ccccc2[nH]1)C1CCCC1	i	i	i	16µM	i	i
COc1ccc(C)cc1NC(=O)CC1COc2ccccc2O1 (centres undefined)	i	i[11.3 µM]	i	i	i	i
CC(=O)c1ccc(N2CCC(c3cc(-c4ccc(Cl)cc4Cl)n[nH]3)CC2)c([N+](=O)[O-])c1	?	?	?	15µM	?	i
OC1(c2cccc(C(F)(F)F)c2)CCN(c2ncnc3c2[nH]c2ccc(F)cc23)CC1	?	i	i	i	i	20µM
COC(=O)N1CCN(c2ccc(OC)cc2)CC1	i	i	i	?	i	i
CN1CCN(c2nc(-c3ccccc3)c3cc(Cl)ccc3n2)CC1	i	i	i	?	?	i
SMILES	TGFb SMAD3 inh	ATXN2 expr inh	ATXN viability	KB-V1 MDR tox	KB-3-1 tox	HepG2 viability
O=C(CCS(=O)(=O)c1ccc(Cl)cc1)NCCN1C(=O)S/C(=C\c2ccccc2F)C1=O	i	i	i	13µM	i	i
CC1(C)OC2C(CO)OC(n3cnc4c(=S)nc(N)[nH]c43)C2O1 (centres undefined)	?	i	i	?	?	i
O=C(c1ccccc1)C(CN1CCCCC1)c1ccccc1 (centres undefined)	?	20µM	32µM	15µM	5.8µM	i
CC(=O)NC1CC2CCCC(C1)N2C(=O)Nc1ccc(Cl)c(C(F)(F)F)c1 (centres undefined)	?	i	i	i	i	i
CCOc1ccn(-c2ccc(F)cc2)c(=O)c1C(=O)Nc1ccc(Oc2ccnc(N)c2Cl)c(F)c1	nt	i	nt	nt	nt	nt
Cc1cnc(SCC2CCCO2)nc1C1CCCN(C(=O)C2=NNC(=O)CC2)C1 (centres undefined)	nt	nt	i	nt	nt	nt
O=C(NCC(=O)N1CCN(S(=O)(=O)c2ccccc2)CC1)c1ccc2ccccc2c1	i	i	i	12µM	i	i
CCOc1ccccc1N1CCN(c2ncnc3scc(-c4ccc(OC)cc4)c23)CC1	?	?	i	?	13µM	i
Cc1cc(Nc2sc(C(=O)c3ccc(F)cc3)c(N)c2C(=O)Nc2ccc(F)cc2)ccc1Cl	?	?	?	?	?	i
COc1ccc2[nH]c(=O)c(CN(C3CCCCC3)C(c3nnnn3Cc3ccco3)C(C)C)cc2c1 (centres undefined)	?	i	?	11.6µM	?	i
CCc1ccccc1NC(=O)CN(c1ccc(OC)cc1)S(=O)(=O)c1c(C)n[nH]c1C	i	i	i	i	?	i
COc1cc(=O)n2c(c1C(=O)N(C)Cc1nccs1)CCN(Cc1c(F)ccc(F)c1F)CC2	nt	nt	i	nt	nt	nt
Cc1ccsc1/C=N/Nc1nc(=O)[nH]nc1C	?	?	i	?	?	11µM
CCCOc1ccc(C(=O)CCN2CCCCC2)cc1	?	i	i	?	?	i
